Test results taken from ChEMBL document CHEMBL1961873, “Compounds: GSK PKIS; Assays: Nanosyn kinase panel” (2012).

Columns and labels:
[1] = target: Ribosomal protein S6 kinase alpha-6 (Homo sapiens) (UniProt Q9UK32); conditions: at 1 µM;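 also: each value is a mean inhibition of RSK4 from a GSK PKIS panel screen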
[2] = target: T1, Serine/threonine-protein kinase Sgk1 (Homo sapiens) (UniProt O00141); conditions: at 0.1 µM
T1 sequence (whole entry): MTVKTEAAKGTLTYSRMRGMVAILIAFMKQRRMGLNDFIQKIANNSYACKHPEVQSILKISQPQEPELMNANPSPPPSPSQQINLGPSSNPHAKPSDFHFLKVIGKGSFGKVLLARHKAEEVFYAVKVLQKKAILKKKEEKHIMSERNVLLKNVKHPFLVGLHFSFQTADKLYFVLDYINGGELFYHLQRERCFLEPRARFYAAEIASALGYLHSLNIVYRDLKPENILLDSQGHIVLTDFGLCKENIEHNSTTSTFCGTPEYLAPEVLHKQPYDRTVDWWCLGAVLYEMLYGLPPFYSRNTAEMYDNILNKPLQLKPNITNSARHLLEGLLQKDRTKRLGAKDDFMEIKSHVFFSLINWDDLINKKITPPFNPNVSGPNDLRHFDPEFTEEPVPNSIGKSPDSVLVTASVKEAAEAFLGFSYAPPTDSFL

[3] = target: T1, Serine/threonine-protein kinase Sgk1 (Homo sapiens); conditions: at 1 µM
[4] = target: T2, Serine/threonine-protein kinase Sgk2 (Homo sapiens) (UniProt Q9HBY8); conditions: at 0.1 µM
T2 sequence (whole entry): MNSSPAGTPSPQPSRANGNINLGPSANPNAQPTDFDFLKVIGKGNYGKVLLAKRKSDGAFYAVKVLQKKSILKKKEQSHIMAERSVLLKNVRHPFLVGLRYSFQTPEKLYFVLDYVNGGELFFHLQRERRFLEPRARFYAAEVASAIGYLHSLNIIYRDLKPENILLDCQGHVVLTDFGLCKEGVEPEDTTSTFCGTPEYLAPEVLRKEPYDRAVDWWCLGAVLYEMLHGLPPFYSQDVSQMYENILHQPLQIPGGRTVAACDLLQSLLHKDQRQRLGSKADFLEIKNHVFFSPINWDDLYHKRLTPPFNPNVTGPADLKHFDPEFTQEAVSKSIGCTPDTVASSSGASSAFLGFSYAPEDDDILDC

[5] = target: T2, Serine/threonine-protein kinase Sgk2 (Homo sapiens); conditions: at 1 µM
[6] = target: T3, Serine/threonine-protein kinase Sgk3 (Homo sapiens) (UniProt Q96BR1); conditions: at 0.1 µM
T3 sequence (whole entry): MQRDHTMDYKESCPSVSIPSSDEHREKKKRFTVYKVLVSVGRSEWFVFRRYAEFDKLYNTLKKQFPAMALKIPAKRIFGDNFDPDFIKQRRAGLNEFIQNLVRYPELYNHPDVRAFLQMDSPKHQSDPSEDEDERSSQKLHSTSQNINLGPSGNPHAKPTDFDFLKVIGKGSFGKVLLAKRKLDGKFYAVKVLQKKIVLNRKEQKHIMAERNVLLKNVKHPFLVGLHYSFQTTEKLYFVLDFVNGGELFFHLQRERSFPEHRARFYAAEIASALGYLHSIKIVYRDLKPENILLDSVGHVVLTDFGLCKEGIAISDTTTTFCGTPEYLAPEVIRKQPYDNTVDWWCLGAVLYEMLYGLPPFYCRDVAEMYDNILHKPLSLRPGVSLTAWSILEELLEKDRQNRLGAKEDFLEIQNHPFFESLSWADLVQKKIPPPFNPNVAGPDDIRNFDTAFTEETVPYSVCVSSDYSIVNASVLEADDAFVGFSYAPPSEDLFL

[7] = target: T3, Serine/threonine-protein kinase Sgk3 (Homo sapiens); conditions: at 1 µM
[8] = target: 5'-AMP-activated protein kinase catalytic subunit alpha-1 (Homo sapiens) (UniProt Q13131); conditions: at 0.1 µM
[9] = target: 5'-AMP-activated protein kinase catalytic subunit alpha-1 (Homo sapiens) (UniProt Q13131); conditions: at 1 µM
[10] = target: 5'-AMP-activated protein kinase catalytic subunit alpha-2 (Homo sapiens) (UniProt P54646); conditions: at 0.1 µM
[11] = target: 5'-AMP-activated protein kinase catalytic subunit alpha-2 (Homo sapiens) (UniProt P54646); conditions: at 1 µM
[12] = target: T4, NUAK family SNF1-like kinase 1 (Homo sapiens) (UniProt O60285); conditions: at 0.1 µM
T4 sequence (whole entry): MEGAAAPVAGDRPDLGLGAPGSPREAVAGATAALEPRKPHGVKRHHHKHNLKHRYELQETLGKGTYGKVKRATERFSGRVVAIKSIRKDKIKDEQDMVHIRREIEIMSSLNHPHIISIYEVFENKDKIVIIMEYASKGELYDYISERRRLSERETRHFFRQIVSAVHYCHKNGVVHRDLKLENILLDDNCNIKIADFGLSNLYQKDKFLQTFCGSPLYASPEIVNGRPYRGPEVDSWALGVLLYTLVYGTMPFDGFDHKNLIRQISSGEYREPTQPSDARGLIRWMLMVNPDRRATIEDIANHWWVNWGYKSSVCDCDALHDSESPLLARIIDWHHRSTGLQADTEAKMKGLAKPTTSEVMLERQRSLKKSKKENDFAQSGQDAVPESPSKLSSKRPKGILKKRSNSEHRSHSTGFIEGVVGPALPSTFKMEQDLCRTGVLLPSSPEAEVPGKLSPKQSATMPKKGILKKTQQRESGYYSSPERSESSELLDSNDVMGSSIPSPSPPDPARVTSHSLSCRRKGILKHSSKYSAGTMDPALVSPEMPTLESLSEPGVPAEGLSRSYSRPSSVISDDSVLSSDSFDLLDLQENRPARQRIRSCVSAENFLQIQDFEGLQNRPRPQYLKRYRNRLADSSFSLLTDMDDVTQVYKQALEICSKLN

[13] = target: T4, NUAK family SNF1-like kinase 1 (Homo sapiens); conditions: at 1 µM
[14] = target: T5, Serine/threonine-protein kinase BRSK1 (Homo sapiens) (UniProt Q8TDC3); conditions: at 0.1 µM
T5 sequence (whole entry): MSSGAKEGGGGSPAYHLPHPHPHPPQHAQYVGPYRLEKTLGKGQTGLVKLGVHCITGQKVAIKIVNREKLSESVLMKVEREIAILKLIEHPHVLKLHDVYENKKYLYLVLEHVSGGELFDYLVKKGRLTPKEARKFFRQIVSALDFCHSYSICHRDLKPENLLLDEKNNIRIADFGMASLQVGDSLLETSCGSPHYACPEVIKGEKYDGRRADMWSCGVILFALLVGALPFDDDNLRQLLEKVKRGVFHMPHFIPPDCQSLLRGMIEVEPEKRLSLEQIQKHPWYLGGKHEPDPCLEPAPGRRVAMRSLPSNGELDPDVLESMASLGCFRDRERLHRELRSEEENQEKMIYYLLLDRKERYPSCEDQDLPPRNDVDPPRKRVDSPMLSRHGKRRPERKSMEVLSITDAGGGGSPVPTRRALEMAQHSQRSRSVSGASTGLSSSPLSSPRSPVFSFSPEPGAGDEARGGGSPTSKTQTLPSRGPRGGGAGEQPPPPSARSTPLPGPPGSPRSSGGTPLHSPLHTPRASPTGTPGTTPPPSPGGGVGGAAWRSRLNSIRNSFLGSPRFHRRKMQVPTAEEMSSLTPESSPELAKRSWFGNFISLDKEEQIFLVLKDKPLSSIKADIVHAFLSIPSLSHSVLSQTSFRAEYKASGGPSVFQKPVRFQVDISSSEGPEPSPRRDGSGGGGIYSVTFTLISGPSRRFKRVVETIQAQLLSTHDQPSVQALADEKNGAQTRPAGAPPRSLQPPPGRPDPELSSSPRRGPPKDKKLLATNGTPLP

[15] = target: T5, Serine/threonine-protein kinase BRSK1 (Homo sapiens); conditions: at 1 µM
[16] = target: T6, Serine/threonine-protein kinase BRSK2 (Homo sapiens) (UniProt Q8IWQ3); conditions: at 0.1 µM
T6 sequence (whole entry): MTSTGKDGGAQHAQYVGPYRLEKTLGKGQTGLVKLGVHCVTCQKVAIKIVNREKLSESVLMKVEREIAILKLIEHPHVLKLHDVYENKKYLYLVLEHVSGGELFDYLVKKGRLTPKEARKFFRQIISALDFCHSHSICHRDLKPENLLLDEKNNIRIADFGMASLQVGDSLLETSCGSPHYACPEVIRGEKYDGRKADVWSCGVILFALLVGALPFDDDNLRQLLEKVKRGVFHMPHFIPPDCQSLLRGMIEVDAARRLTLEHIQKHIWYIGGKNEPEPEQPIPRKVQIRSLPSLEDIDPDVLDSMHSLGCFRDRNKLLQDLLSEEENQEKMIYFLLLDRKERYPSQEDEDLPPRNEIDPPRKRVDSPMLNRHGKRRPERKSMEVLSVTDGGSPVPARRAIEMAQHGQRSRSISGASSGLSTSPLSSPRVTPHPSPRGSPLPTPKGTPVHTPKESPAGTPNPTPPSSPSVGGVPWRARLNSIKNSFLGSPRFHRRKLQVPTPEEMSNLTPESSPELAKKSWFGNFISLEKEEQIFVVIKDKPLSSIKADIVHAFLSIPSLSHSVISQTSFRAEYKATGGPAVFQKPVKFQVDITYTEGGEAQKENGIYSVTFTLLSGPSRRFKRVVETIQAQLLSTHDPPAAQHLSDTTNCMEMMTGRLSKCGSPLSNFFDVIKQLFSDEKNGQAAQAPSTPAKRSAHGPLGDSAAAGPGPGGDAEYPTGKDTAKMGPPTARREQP

[17] = target: T6, Serine/threonine-protein kinase BRSK2 (Homo sapiens); conditions: at 1 µM
[18] = target: Calcium/calmodulin-dependent protein kinase type 1D (Homo sapiens) (UniProt Q8IU85); conditions: at 0.1 µM
[19] = target: Calcium/calmodulin-dependent protein kinase type 1D (Homo sapiens) (UniProt Q8IU85); conditions: at 1 µM
[20] = target: Calcium/calmodulin-dependent protein kinase type II subunit alpha (Homo sapiens) (UniProt Q9UQM7); conditions: at 0.1 µM;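 also: reported values are averages (mean inhibition of CAMK2A)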
Calcium/calmodulin-dependent protein kinase type II subunit alpha (Homo sapiens), sequence (Q9UQM7 whole entry): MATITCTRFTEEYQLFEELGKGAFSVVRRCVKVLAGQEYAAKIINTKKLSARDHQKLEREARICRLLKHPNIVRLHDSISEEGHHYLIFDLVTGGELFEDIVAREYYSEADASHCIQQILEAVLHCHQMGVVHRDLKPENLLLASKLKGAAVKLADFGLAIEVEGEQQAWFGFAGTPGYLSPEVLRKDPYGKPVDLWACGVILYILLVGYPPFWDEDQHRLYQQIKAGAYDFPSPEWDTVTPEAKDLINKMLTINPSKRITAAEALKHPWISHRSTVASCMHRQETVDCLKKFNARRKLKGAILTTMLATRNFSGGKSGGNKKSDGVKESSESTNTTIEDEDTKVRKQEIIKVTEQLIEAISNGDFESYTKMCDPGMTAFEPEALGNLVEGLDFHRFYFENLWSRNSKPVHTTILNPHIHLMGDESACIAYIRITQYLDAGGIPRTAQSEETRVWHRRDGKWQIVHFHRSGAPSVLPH

Calcium/calmodulin-dependent protein kinase type 1D (Homo sapiens), sequence (Q8IU85 whole entry, looked up): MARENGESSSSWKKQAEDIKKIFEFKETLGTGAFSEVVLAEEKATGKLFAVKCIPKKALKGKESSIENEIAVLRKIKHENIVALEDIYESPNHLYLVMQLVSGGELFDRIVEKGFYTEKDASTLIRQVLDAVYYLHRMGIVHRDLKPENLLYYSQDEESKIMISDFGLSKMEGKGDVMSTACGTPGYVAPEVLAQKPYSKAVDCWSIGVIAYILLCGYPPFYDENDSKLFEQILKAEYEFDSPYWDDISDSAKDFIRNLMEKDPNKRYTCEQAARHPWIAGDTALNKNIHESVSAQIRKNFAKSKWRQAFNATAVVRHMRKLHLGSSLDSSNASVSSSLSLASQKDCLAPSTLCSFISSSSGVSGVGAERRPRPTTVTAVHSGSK
5'-AMP-activated protein kinase catalytic subunit alpha-1 (Homo sapiens), sequence (Q13131 whole entry, looked up): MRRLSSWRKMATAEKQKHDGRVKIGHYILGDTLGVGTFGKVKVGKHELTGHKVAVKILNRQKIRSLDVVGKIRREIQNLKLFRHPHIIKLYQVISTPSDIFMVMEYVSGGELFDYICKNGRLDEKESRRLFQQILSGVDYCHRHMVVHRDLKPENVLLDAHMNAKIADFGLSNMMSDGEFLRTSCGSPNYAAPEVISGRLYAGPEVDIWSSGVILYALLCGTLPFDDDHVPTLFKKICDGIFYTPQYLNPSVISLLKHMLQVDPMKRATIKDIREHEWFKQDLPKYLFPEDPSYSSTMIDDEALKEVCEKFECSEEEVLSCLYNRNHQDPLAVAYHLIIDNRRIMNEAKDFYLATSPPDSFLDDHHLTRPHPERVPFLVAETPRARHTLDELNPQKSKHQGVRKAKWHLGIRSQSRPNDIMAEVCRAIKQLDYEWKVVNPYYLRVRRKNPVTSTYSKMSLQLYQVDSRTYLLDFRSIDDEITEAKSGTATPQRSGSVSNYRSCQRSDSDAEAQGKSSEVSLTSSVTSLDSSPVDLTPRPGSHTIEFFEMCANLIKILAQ
5'-AMP-activated protein kinase catalytic subunit alpha-2 (Homo sapiens), sequence (P54646 whole entry, looked up): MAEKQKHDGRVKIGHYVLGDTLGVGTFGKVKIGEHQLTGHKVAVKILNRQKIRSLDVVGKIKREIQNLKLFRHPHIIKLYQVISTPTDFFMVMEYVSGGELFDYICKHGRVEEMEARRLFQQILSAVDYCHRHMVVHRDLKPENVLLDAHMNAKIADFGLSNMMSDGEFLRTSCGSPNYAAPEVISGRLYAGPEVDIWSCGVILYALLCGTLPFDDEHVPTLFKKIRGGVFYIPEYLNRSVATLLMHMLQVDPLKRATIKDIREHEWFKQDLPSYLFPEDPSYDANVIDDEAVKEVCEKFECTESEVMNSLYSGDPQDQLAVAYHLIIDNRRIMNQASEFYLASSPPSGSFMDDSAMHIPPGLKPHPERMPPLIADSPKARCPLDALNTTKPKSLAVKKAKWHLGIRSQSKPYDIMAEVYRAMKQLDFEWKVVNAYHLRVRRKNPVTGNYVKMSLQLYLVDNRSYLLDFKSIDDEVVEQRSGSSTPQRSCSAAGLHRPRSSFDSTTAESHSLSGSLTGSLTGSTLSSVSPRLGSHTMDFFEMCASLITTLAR
Ribosomal protein S6 kinase alpha-6 (Homo sapiens), sequence (Q9UK32 whole entry): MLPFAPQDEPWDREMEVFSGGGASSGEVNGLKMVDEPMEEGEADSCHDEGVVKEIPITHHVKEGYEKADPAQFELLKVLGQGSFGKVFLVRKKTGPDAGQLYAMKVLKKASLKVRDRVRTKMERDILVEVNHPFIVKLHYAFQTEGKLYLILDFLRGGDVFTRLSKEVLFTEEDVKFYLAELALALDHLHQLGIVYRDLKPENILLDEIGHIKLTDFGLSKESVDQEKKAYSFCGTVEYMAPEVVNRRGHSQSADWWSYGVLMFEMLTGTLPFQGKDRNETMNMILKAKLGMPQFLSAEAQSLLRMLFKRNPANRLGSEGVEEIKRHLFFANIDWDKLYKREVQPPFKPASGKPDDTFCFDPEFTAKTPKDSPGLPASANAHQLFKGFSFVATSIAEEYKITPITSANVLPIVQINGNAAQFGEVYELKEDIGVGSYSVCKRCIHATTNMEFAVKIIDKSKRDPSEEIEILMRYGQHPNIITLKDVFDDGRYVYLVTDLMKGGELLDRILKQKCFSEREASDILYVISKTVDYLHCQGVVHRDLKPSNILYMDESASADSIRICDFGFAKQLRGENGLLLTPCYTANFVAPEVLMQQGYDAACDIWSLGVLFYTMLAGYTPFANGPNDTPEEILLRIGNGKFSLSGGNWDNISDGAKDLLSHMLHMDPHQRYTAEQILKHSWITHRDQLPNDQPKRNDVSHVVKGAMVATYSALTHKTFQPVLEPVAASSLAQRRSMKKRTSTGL

Structure (SMILES)	inhibition [1] [%]	inhibition [2] [%]	inhibition [3] [%]	inhibition [4] [%]	inhibition [5] [%]	inhibition [6] [%]	inhibition [7] [%]	inhibition [8] [%]	inhibition [9] [%]	inhibition [10] [%]	inhibition [11] [%]	inhibition [12] [%]	inhibition [13] [%]	inhibition [14] [%]	inhibition [15] [%]	inhibition [16] [%]	inhibition [17] [%]	inhibition [18] [%]	inhibition [19] [%]	inhibition [20] [%]
COc1cc(C=NNc2ncnc3c2cnn3-c2ccccc2)ccc1O	6.36	4.35	12.3	1.73	12.3	1.97	1.32	2.74	4.76	0.75	6.79	16.1	57.3	8.76	40.1	10.3	43.5	0.83	2.96	3.14
COc1ccc2cc(-c3c(-c4ccncc4)nc(-c4ccc([S+](C)[O-])cc4)n3C)ccc2c1 (stereo not given)	1.25	1.97	0.68	2.93	-0.04	2.63	4.38	3.11	1.29	1.9	3.34	1.01	2.13	1.67	3.16	1.67	0.66	-0.09	0.68	3.34
CCc1cccc(NC(=O)Nc2ccc(Oc3ccc4nc(NC(=O)OC)[nH]c4c3)cc2)c1	1.25	0.38	1.59	3.74	-0.81	5.12	3.61	1.46	0.41	-5.13	-0.72	1.37	4.18	0.6	0.32	3.12	5.96	0.1	1.18	4.24
COc1ccc(-c2nn3ncccc3c2-c2ccnc(Nc3ccc(Cl)c(C(F)(F)F)c3)n2)cc1	0.85	1.68	4.61	-2.66	0.76	2.3	2.89	2.31	2.56	0.17	-8.45	-1.07	-2.34	1.4	1.98	2.7	4.49	-0.51	-1.4	1.97
COc1cc2ncn(-c3cc(OCc4ccccc4C(F)(F)F)c(C(N)=O)s3)c2cc1OC	23.6	3.02	1.49	6.11	0.81	3.87	1.64	5.52	19.1	2.61	6.24	21.7	65.5	6.7	41.1	14.8	52.4	-0.86	-1.9	2.39
COc1cc2ncn(-c3cc(O[C@H](C)c4ccccc4Cl)c(C(N)=O)s3)c2cc1OC	25.5	5.03	7.28	2.67	5.65	5.72	6.55	6.49	23.7	2.58	8.68	24	71.8	30.1	64.9	42	69.2	1.01	2.31	3.24
Nc1ncnc2occ(-c3ccc(NC(=O)Nc4cccc(C(F)(F)F)c4)cc3)c12	9.85	4.14	3.96	3.57	4.73	6.15	2.94	1.82	5.16	2.97	5.34	1.07	8.04	0.85	10.2	5.5	9.75	0.29	7.97	2.71
COC(=O)Nc1nc2cc(Oc3ccc(NC(=O)Nc4cccc(C(=O)O)c4)cc3)ccc2[nH]1	1.45	1.3	1.96	1.67	1.89	-2.29	2.6	1.04	4.37	-4.37	2.8	6.73	8	-1.07	2.91	2.19	9.32	0.59	-1.87	1.77
Cc1cccc(-c2n[nH]cc2-c2ccc3ncccc3n2)n1	1.71	0.86	1.34	0.23	0.54	0.78	-0.02	1.82	0.12	0.85	1.54	0.78	4.74	0.22	1.97	2.17	2.14	0.56	1.08	-1.03
CCn1c(-c2nonc2N)nc2c(N3CCCC3)nccc21	-0.13	0.28	-1.03	-2.98	2.83	-0.79	-0.02	-0.36	0.11	-8	0.77	4.51	0.95	1.14	1.31	1.48	3.56	-0.31	-0.81	-1.53
COc1cc2ncn(-c3cc(OCc4ccccc4Cl)c(C(N)=O)s3)c2cc1OC	17.2	0.97	1.67	0.56	0.22	2.12	0.41	1.36	10.7	4.07	3.59	14.3	58.6	7.81	40.6	12.4	48.6	0.78	3.64	-2.74
O=C1NC(=O)C(N2CCc3ccccc32)=C1c1ccc(Cl)cc1	1.19	2.14	2.97	2.07	1.86	3.22	3	0.74	4.36	4.52	5.78	4.44	7.39	3.67	5.07	2.92	3.2	0.76	1.55	4.4
CCn1c(-c2nonc2N)nc2cnc(Oc3cccc(NC(=O)c4ccc(OCCN5CCOCC5)cc4)c3)cc21	13.8	7.56	34.7	15.7	58.5	36.3	74.3	2.28	2.06	2.76	3.43	5.2	26.9	1.86	0.26	1.64	2.71	-0.02	2.35	1.46
